This passage reports z-score and composite z-score results from PubChem BioAssay.

Calls of active or inactive are those of the source. Unless noted, the rule behind the calls is not given here.

Experiment [1] is described as follows: compound effects on lung adenocarcinoma cell viability – A549, calcein-AM fluorescence, 48 h, basal, profiling panel (AID 1162). Note: test concentration not given here. The note with it: higher = more signal.
Experiment [2] in a line: compound effects on differentiated 3T3-L1 adipocyte viability – cell-based, 3T3-L1 adipocytes, calcein-AM fluorescence, 48 h, basal, profiling panel (AID 1163). Note: test concentration not given here. As to conditions: 3T3-L1 adipocytes viability, higher = more signal.
Experiment [3] in a line: compound effects on hepatocellular carcinoma cell viability – HepG2, calcein-AM fluorescence, 48 h, basal, profiling panel (AID 1164). Note: test concentration not given here. The note with it: higher = more signal.
Experiment [4] in a line: compound effects on multiple myeloma cell viability – MM1S, calcein-AM fluorescence, 48 h, basal, profiling panel (AID 1165). Note: test concentration not given here. As to conditions: higher = more signal.
Experiment [5] in a line: calcein-AM signal in unstimulated myeloma cells – cell-based, calcein-AM fluorescence, 48 h, PK04 Diversity Set, profiling panel (AID 1166).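 Note: cells grown under basal conditions without added stimulus; test concentration not given here.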 As to conditions: RPMI8226 myeloma viability, higher = more signal.
Experiment [6] in a line: JC-1 mitochondrial signal, unstimulated HepG2 cells – cell-based, JC-1 fluorescence, 24 h, 100 nL compound, profiling panel (AID 1167). Note: test concentration not given here. The note with it: HepG2 mitochondrial potential, higher = more signal.
The nature of experiment [7]: JC-1 mitochondrial signal, unstimulated adipocytes – cell-based, JC-1 fluorescence, 3T3-L1 adipocytes, 24 h, 100 nL compound, profiling panel (AID 1168). Note: test concentration not given here. As to conditions: JC-1 mitochondrial fluorescence, higher = more signal, called active from +8 up or from −8 down.
Experiment [8] can be described thus: JC-1 mitochondrial signal, unstimulated myeloma cells – cell-based, JC-1 fluorescence, RPMI8226, 24 h, 100 nL compound, profiling panel (AID 1169). Note: test concentration not given here. The note with it: JC-1 mitochondrial potential fluorescence, higher = more signal.
The nature of experiment [9]: JC-1 mitochondrial signal, unstimulated MM1S myeloma – cell-based, JC-1 fluorescence, 24 h, 100 nL compound, profiling panel (AID 1170). Note: test concentration not given here. The note with it: MM1S mitochondrial potential, higher = more signal.
Experiment [10] can be described thus: resazurin metabolic signal in A549 cells – cell-based, resazurin fluorescence, 24 h, PK04 Diversity Set, profiling panel (AID 1171). Note: test concentration not given here. As to conditions: A549 viability, higher = more signal, called active from +8 up or from −8 down.
Experiment [11] can be described thus: resazurin metabolic signal in HepG2 cells – cell-based, resazurin fluorescence, 24 h, PK04 Diversity Set, profiling panel (AID 1172). Note: test concentration not given here. As to conditions: HepG2 viability, higher = more signal. A general note: Alamar Blue is a resazurin reagent that responds to reducing activity.
Experiment [12] can be described thus: budding yeast growth changes without added modifier – OD600, strain BY4716, 24 h, basal condition, primary screen (AID 1173). As to conditions: S. cerevisiae BY4716 growth, OD600, 24 h; higher = more signal, called active from +8 up or from −8 down.
Experiment [13] is described as follows: viability profiling in MM1S myeloma cells – cell-based, resazurin fluorescence, basal, 24 h, PK04 Diversity Set, profiling panel (AID 1174). Note: test concentration not given here. As to conditions: higher = more signal, called active from +8 up or from −8 down.
For experiment [14], the target named is Dihydroorotate dehydrogenase (quinone), mitochondrial (Plasmodium falciparum (isolate 3D7)) (UniProt Q08210). The experiment in a line: inhibition of P. falciparum DHODH – biochemical, C-terminal His tag, absorbance 600 nm, primary screen (AID 1175).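 Note: recombinant parasite enzyme with a five histidine tag at its C terminus; test concentration not given here.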 As to conditions: PfDHODH enzyme, DCIP absorbance 600 nm; higher = more signal, called active from +8 up or from −8 down.

A short description of experiment [15]: inhibition of PAO1 biofilm formation – strain PAO1, LB-PBS medium, absorbance 600 nm, primary screen (AID 1176). Note: test concentration not given here. The note with it: P. aeruginosa PAO1 growth/biofilm, A600, 12 h; higher = more signal.
The nature of experiment [16]: growth modulation of vineyard yeast isolate – strain RM11-1a, OD600, basal, 24 h, primary screen (AID 1177).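 Note: cultures grown under basal conditions with no added stressor; test concentration not given here.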 As to conditions: S. cerevisiae RM11-1a growth, OD600, 24 h; higher = more signal, called active from +8 up or from −8 down.
The nature of experiment [17]: growth of efflux-deficient E. coli DRC39 – strain DRC39, OD650, 24 h, E. coli filamentation inducers, primary screen (AID 1178).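 Note: growth measured as culture turbidity by optical density at 650 nm; test concentration not given here.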 The note with it: E. coli DRC39 acrAB, higher = more signal, called active from +8 up or from −8 down.
A short description of experiment [18]: growth of efflux-deficient E. coli DRC39 – strain DRC39, OD650, 48 h, E. coli filamentation inducers, primary screen (AID 1179).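 Note: screen aims at cell division blockers that make cells filament.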 As to conditions: E. coli DRC39 delta-acrAB growth, higher = more signal, called active from +8 up or from −8 down.
A short description of experiment [19]: viability profiling in RPMI8226 myeloma cells – cell-based, resazurin fluorescence, basal, 24 h, PK04 Diversity Set, profiling panel (AID 1180).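 Note: RPMI8826 multiple myeloma cell line at 5000 cells per well; test concentration not given here.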 As to conditions: higher = more signal.
The target of experiment [20] is E3 ubiquitin-protein ligase XIAP (Homo sapiens) (UniProt P98170). Put plainly: small molecules binding XIAP protein – biophysical, small-molecule microarray, fluorescence 635 nm, primary screen (AID 1181).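 Note: score merges 667 nm emission and signal to noise over triplicate slides.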 As to conditions: higher = more signal.
E3 ubiquitin-protein ligase XIAP (Homo sapiens), sequence (P98170 whole entry, looked up): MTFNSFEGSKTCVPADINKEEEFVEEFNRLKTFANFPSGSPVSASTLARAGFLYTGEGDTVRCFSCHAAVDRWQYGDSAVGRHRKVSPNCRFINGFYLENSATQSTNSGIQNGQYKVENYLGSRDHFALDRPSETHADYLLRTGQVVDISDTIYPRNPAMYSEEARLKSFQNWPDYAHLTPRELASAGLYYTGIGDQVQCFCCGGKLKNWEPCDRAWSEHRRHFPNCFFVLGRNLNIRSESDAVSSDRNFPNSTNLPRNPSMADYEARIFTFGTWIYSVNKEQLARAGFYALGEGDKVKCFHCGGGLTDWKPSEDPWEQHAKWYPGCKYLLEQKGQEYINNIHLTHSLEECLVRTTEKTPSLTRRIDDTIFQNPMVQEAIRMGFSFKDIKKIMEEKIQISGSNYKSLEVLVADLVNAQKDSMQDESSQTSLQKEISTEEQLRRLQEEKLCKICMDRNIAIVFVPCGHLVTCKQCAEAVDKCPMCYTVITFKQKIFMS

Dihydroorotate dehydrogenase (quinone), mitochondrial (Plasmodium falciparum (isolate 3D7)), sequence (Q08210 whole entry, looked up): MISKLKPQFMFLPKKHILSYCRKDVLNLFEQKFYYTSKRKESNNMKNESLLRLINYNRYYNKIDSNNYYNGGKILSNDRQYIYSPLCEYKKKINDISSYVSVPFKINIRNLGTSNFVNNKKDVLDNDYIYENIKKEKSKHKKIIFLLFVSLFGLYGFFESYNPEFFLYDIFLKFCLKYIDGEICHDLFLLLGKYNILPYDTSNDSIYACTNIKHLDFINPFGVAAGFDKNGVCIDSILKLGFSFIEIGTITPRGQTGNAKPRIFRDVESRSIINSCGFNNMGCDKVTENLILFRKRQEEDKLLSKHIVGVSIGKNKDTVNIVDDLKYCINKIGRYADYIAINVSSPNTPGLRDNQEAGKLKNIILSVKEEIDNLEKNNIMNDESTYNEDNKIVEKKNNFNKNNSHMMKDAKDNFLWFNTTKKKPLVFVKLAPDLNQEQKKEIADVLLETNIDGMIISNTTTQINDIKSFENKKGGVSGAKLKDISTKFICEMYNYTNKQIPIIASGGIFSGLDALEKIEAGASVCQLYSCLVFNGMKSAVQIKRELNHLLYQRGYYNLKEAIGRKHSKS

For the compound `COC(=O)[C@@]1(Cc2ccccc2)[C@H]2c3cc(C(=O)N(C)C)n(Cc4ccsc4Br)c3C[C@H]2CN1C(=O)c1ccccc1`, the z-score in [1] was 0.209; in experiment [2] it was -1.34; in experiment [3], 0.369; in [4] it was -1.13; in experiment [5] it was -1.34; in [6], 1.17. Also, the z-score in [7] is 0.332 (inactive); in experiment [8], -0.776; in [9] it was -2; in [10] it was -2.34 (inactive); in experiment [11], -1.77; in experiment [12], 1.92 (inactive). The z-score was -1.74 (inactive) in [13]; 0.467 (inactive) in [15]; 1.24 (inactive) in experiment [16]; 0.156 (inactive) in [17]; 0.0523 (inactive) in experiment [18]; -3.12 in [19]. For the same compound, the composite z-score is 0.486 (inactive) in [14] and 0.0496 in experiment [20].
Consider `COC(=O)[C@@]1(Cc2ccc(OC)cc2)[C@H]2c3cc(C(=O)N(C)C)n(Cc4ccccn4)c3C[C@H]2CN1C(=O)c1ccccc1`, for which the z-score in experiment [1] was -0.865; in experiment [2], 0.626; in experiment [3], -0.319; in experiment [4], -0.684; in [5], -1.31; in experiment [6], 2.05. Further, the z-score in experiment [7] is -1.46 (inactive); in experiment [8], 0.155; in experiment [9], 0.016; in experiment [10] it was -0.793 (inactive); in experiment [11] it was -0.961; in experiment [12], 1.28 (inactive). Besides, the z-score in [13] is -1.24 (inactive); in experiment [15], 0.976 (inactive); in experiment [16], 0.607 (inactive); in experiment [17], -1.13 (inactive); in [18], -0.6 (inactive); in [19], -0.838. For the same compound, the figures for the composite z-score in experiment [14] and in experiment [20] were 1.02 (inactive) and 0.155, respectively.
Take `COC(=O)[C@@]1(Cc2ccccc2)N=C(c2ccc(OCCCO)cc2)O[C@H]1c1ccccc1`: the z-score in experiment [1] is -1.98; in [2], 0.598; in [3], -1.69; in experiment [4], -3.6; in experiment [5] it was -3.94; in experiment [6] it was -2.02. Moreover, the z-score in experiment [7] was 0.294 (inactive); in experiment [8], -1.1; in experiment [9] it was -0.354; in [10] it was -2.02 (inactive); in [11], -0.882; in experiment [12], -2.46 (inactive). Also, the z-score in experiment [13] was -2.96 (inactive); in experiment [15], 0.991 (inactive); in experiment [16] it was 1.47 (inactive); in experiment [17], 2.8 (inactive); in experiment [18], 0.608 (inactive); in experiment [19], -2.43. Further, the composite z-score in experiment [14] is 1.14 (inactive); in experiment [20], 0.244.
With `Cc1ccc(S[C@]2(C(=O)NCCCN(C)C)CC(=O)N(Cc3cc(C(F)(F)F)cc(C(F)(F)F)c3)[C@@H]2c2ccc(CO)cc2)cc1`, the z-score in experiment [1] is -0.159; in experiment [2], 0.374; in experiment [3], -0.767; in experiment [4], -0.47; in experiment [5] it was 0.51; in [6] it was 0.263. Further, the z-score in experiment [7] is -0.849 (inactive); in experiment [8], 0.199; in experiment [9], 0.339; in experiment [10], -0.106 (inactive); in experiment [11], -0.144; in experiment [12] it was -1.33 (inactive). In addition, the z-score is -0.522 (inactive) in experiment [13]; 0.621 (inactive) in experiment [15]; -0.607 (inactive) in [16]; 0.0957 (inactive) in experiment [17]; -0.339 (inactive) in experiment [18]; -0.402 in experiment [19]. Also, the composite z-score was -0.132 (inactive) in experiment [14] and 0.164 in experiment [20].
Consider `C=C(C)[C@@H]1CC=C(C(O)C2C=CC3C(=O)N(c4ccccc4)C(=O)C3N2Nc2ccccc2)CC1` (stereo not given in full), for which the z-score in experiment [1] is 1.62; in experiment [2], -0.63; in experiment [3], 1.16; in [4] it was -0.646; in experiment [5] it was -1.05; in experiment [6] it was -1.95. The z-score is -0.27 (inactive) in [7]; -0.45 in experiment [8]; -0.31 in experiment [9]; 0.296 (inactive) in experiment [10]; -0.126 in experiment [11]; -1.81 (inactive) in experiment [12]. Besides, the z-score in [13] was 0.272 (inactive); in experiment [15], 1.6 (inactive); in experiment [16], 0.367 (inactive); in experiment [17], 0.195 (inactive); in experiment [18], -0.0871 (inactive); in experiment [19], 0.37. The composite z-score in experiment [14] was -0.376 (inactive); in experiment [20] it was 0.0997.
Regarding `CCCC[C@@H]1C[C@H]1[C@@H](NC(=O)C(C)(C)C)c1ccc(C(F)(F)F)cc1`, the z-score is -1.63 in experiment [1]; 0.434 in [2]; -1.6 in experiment [3]; -2.43 in experiment [4]; -3.05 in experiment [5]; -0.754 in experiment [6]. The z-score is -1.64 (inactive) in experiment [7]; -0.204 in experiment [8]; -1.8 in experiment [9]; 0.419 (inactive) in [10]; -0.549 in [11]; 0.594 (inactive) in [12]. The z-score in experiment [13] is -0.858 (inactive); in [15] it was 3.07 (inactive); in [16], 1.17 (inactive); in experiment [17], -0.483 (inactive); in experiment [18], -0.631 (inactive); in [19], 2.01. For the same compound, the composite z-score in [14] is -3.55 (inactive); in [20] it was 0.0256.
Take `CC(C)CNC(=O)[C@@]1(Cc2ccccc2I)c2ccccc2C(=O)N(C2CCCCC2)[C@H]1c1ccc(CO)cc1`: the z-score in [1] was -0.175; in experiment [2], -0.316; in experiment [3] it was -0.762; in experiment [4], -1.45; in [5], -2.39; in [6], -0.396. In addition, the z-score in experiment [7] was -0.485 (inactive); in [8], -0.594; in [9], -0.213; in experiment [10], 0.623 (inactive); in [11], -0.462; in experiment [12], 0.408 (inactive). Further, the z-score in experiment [13] is -0.424 (inactive); in experiment [15], 0.348 (inactive); in [16], -0.199 (inactive); in [17] it was -0.113 (inactive); in experiment [18], -0.0397 (inactive); in experiment [19], -0.124. In addition, the composite z-score in [14] is 0.193 (inactive); in experiment [20] it was -0.0789.
As for `CC(C)C(O)C1C=CC2C(=O)NC(=O)C2N1Nc1ccc(Cl)cc1Cl` (stereo not given), the z-score in experiment [1] is -1.06; in experiment [2] it was -0.699; in experiment [3] it was -0.401; in [4] it was -0.687; in [5] it was -0.644; in [6] it was -2.25. Moreover, the z-score is -1.12 (inactive) in experiment [7]; -0.161 in experiment [8]; -0.143 in experiment [9]; -0.883 (inactive) in [10]; -1.29 in experiment [11]; -9.69 (active) in experiment [12]. For the same compound, the z-score in experiment [13] was -1.59 (inactive); in experiment [15], 0.751 (inactive); in [16] it was 1.05 (inactive); in experiment [17], -0.456 (inactive); in [18], -0.527 (inactive); in experiment [19] it was -1.93. In addition, the composite z-score in experiment [14] is 0.0813 (inactive); in [20] it was -0.02.
